Inconclusive results are not listed. Entries that show only a call come without a potency. Active and inactive are the calls of the source. The call rests on the fitted dose curve; in most records, active means well fitted cell-killing curve with a large enough effect in the repeat runs; inconclusive means weak or mixed curves, or effect the other way; inactive means flat fitted curve, though single readings scatter.
assay: qHTS assay to identify small molecule antagonists of the constitutive androstane receptor (CAR) signaling pathway - cell viability counter screen (AID 1224837); conditions: HepG2-CYP2B6-hCAR viability, CellTiter-Fluor, 23 h, co-treated with 50 nM CITCO; series mostly up to 92.4 µM; further: nearly all actives have a fitted effect of over 45% in size
Excerpt: National Center for Advancing Translational Sciences [NCATS]
NIH Chemical Genomics Center [NCGC]
U.S. Environmental Protection Agency [EPA]
National Institutes of Environmental Health Sciences [NIEHS]
National Toxicology Program [NTP]
U.S. Food and Drug Administration [FDA]
The constitutive androstane receptor (CAR) is a nuclear receptor which regulates multiple drug metabolizing enzymes (DMEs) and transporters. Activating CAR will generally increase the transcription and subsequent translation of CYP2B6 and CYP3A4. These two DMEs represent about 50% of the drug metabolizing potential in the body. When CAR is deactivated, the metabolizing potential in the body will decrease, subsequently increasing the toxicity in the body or lowering the therapeutic potential of a pro-drug. Recently, there have also been studies performed indicating CARs role in energy metabolism and cancer therapy. Therefore, inhibiting CARs activity could have a potential effect on diabetes and cancer. Identifying environmental toxins and compounds which modulate CAR, through the use of the Tox21 10K compound collection, will be an important step in determining the toxicity and potential therapeutic effects these factors will have on the human body. To differentiate true CAR antagonists from cytotoxic substances, the assay is multiplexed with a cell viability assay.
Tox21 Assay Protocol Summary:
A double-stable (hCAR and CYP2B6-2.2kb) transfected cell line, derived from human hepatoma (HepG2) cells, was utilized for the duration of the quantitative high-throughput screens. The HepG2-CYP2B6-hCAR cells were dispensed at 2500 cells/4 uL/well in 1536-well white solid bottom plates using a Multidrop Combi. After the assay plates were incubated at 37 C/5% CO2 for 4 hrs, 23 nL of compounds at 15 concentrations (from 5-48 columns) or positive control (from 1 to 4 columns) were transferred to the assay plates using a Pintool station. One uL of CITCO (final concentration = 50 nM) was added, using a Flying Reagent Dispenser, inside each well. After a 23 hr incubation period at 37 C/5% CO2, 1 uL of CellTiter-Fluor reagent was added into each well of the assay plates using a Flying Reagent Dispenser. The fluorescence intensity in the plates was then measured using a ViewLux plate reader.

Row | Structure (SMILES) | Potency | activity change, negative = cytotoxicity
1 | O=NN1CCCCC1 | inactive | 
2 | Cc1coc2c1CCC(C)C2 (stereo not given) | inactive | 
3 | c1ccc(N2CCNCC2)cc1 | inactive | 
4 | c1cc[c]([Hg][c]2ccccc2)cc1 | inactive | 
5 | Oc1c(Cl)cccc1Cl | inactive | 
6 | Cc1cc(C)c(C(=O)P(=O)(C(=O)c2c(C)cc(C)cc2C)c2ccccc2)c(C)c1 | inactive | 
7 | OCCSCSCCO | inactive | 
8 | CCN(CC)c1nc(C)cc(OP(=S)(OC)OC)n1 | inactive | 
9 | COc1cc(OC)nc(Oc2cccc(Oc3nc(OC)cc(OC)n3)c2C(=O)O)n1 | inactive | 
10 | O=C(Cc1ccccc1)OCc1ccccc1 | inactive | 
11 | CC1=C(C(=O)O)N2C(=O)[C@@H](N)[C@H]2SC1 |  | 0.992% [at 19 µM] (inactive)
12 | CCOc1nc(C(Cl)(Cl)Cl)ns1 | inactive | 
13 | COC(=O)COc1ccc(Cl)cc1Cl | inactive | 
14 | CN1CCC(O)(c2ccc(F)cc2)C(C(=O)c2ccc(F)cc2)C1 (stereo not given) | inactive | 
15 | COc1ccc(C(=O)N2CCCC2=O)cc1 | inactive | 
16 | CCOC(=O)N(C)C(=O)CSP(=S)(OCC)OCC | inactive | 
17 | CC(C)(C)C(=O)C(Oc1ccc(Cl)cc1)n1cncn1 (stereo not given) | inactive | 
18 | C[C@]12CC[C@H]3[C@@H](CC=C4C[C@@H](O)CC[C@@]43C)[C@@H]1CC[C@@H]2O | inactive | 
19 | CCS(=O)(=O)C(C)(C)S(=O)(=O)CC | inactive | 
20 | COP(=S)(OC)Oc1c(Cl)cc(C)cc1Cl | inactive | 

Row | Structure (SMILES) | Potency | activity change, negative = cytotoxicity
21 | CNNC | inactive | 
22 | COC(=O)C(C)Oc1ccc(Oc2ccc(Cl)cc2Cl)cc1 (stereo not given) | inactive | 
23 | Cc1ncc(CNC(=O)N(CCCl)N=O)c(N)n1 | inactive | 
24 | C=C(C)[C@@H]1CC=C(C=O)CC1 | inactive | 
25 | ClCC(Cl)(Cl)Cl | inactive | 
26 | CC(=O)CC(c1ccc(Cl)cc1)c1c(O)c2ccccc2oc1=O (stereo not given) | inactive | 
27 | Cc1nnc2n1-c1sc(CCC(=O)N3CCOCC3)cc1C(c1ccccc1Cl)=NC2 | inactive | 
28 | CC(C=O)Cc1ccc2c(c1)OCO2 (stereo not given) | inactive | 
29 | CCOP(=O)(N=C1SCCS1)OCC | inactive | 
30 | O=[N+]([O-])c1cccc2cccnc12 | inactive | 
31 | CCCCP(CCCC)CCCC | inactive | 
32 | CN1CCC(N(Cc2ccccc2)c2ccccc2)CC1 | inactive | 
33 | Cc1cnc[nH]1 | inactive | 
34 | COP(=S)(OC)Oc1ccc(S(N)(=O)=O)cc1 | inactive | 
35 | O=S(=O)(O)C(F)(F)C(F)(F)C(F)(F)C(F)(F)C(F)(F)C(F)(F)F | inactive | 
36 | CCCCCCBr | inactive | 
37 | CC1CN1P(=O)(N1CC1C)N1CC1C (stereo not given) | inactive | 
38 | CC1(C(=O)Nc2ccc(O)c(Cl)c2Cl)CCCCC1 | inactive | 
39 | CCCCN(CCCCO)N=O | inactive | 
40 | CCCCOC(=O)c1ccccc1C(=O)O | inactive | 
